# Screens (PubChem BioAssay)
# Hits are enriched below; roughly 4.1% of the tested compounds scored in any of these assays.
# FBA Mtb inh: inhibits M. tuberculosis FBA enzyme | AID 588726 | P9WQA3 | 2.3% of 360,000 active | inhibition, % at 1 µM | purified M. tuberculosis FBA, fluorescence read-out;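 further: 0% = vehicle and 100% = reference inhibitor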
# Rv3671c protease: Rv3671c (M. tuberculosis) protease inhibition; P9WHR9; inhibition, % at 5.96 µM; 0.048% of 320,000 active; in the data active means inhibition above about 38%;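 further: extracellular domain of Rv3671c used as enzyme; 0% = enzyme with DMSO and 100% = no enzyme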
# Mtb UGM inh: inhibitors of M. tuberculosis UDP-galactopyranose mutase. P9WIQ1. purified UGM, fluorescence polarization probe displacement. inhibition, % at 10 µM. 0.06% of 320,000 active; in the data active means inhibition above about 10%, passing the limit was not always enough
# Target sequence (P9WIQ1 whole entry, looked up): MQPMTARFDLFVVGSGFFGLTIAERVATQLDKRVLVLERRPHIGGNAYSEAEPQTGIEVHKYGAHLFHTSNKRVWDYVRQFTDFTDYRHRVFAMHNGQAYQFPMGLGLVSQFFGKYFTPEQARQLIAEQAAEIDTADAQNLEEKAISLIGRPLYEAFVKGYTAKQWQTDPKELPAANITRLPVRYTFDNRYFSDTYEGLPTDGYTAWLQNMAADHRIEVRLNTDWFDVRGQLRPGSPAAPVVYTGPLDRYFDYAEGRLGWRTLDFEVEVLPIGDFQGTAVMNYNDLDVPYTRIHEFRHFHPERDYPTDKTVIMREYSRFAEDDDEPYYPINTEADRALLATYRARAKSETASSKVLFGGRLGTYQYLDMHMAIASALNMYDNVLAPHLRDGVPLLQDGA
# RecA intein inh: blocks M. tuberculosis RecA intein splicing; cell-free RecA intein splicing, fluorescence; 0.75% of 290,000 active; inhibition, % (no concentration beside the values); in the data active means inhibition above about 30%;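 further: 0% = vehicle wells and 100% = reference inhibitor control wells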
# BH1578 lux ind: inducers of Vibrio cholerae quorum light production without autoinducers; V. cholerae BH1578 lux reporter, luminescence, 6 h; activation, % at 18.7 µM; 0.16% of 350,000 active; AID 588436; in the data active means activation mostly above about 9.7%, no sharp cut-off
# GDH-TPI counter-1: inhibits GDH-TPI coupling enzymes, artifact for Mtb FBA screen; GDH-TPI coupled enzyme counterscreen, NADH absorbance; inhibition, % at 4.8 µM; 1.2% of 360,000 active; AID 588335; in the data active means inhibition above about 30%;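 further: 0% = DMSO wells and 100% = wells lacking the enzyme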
# Mtb FBA confirm: Mtb FBA inhibition, confirmed; shares compounds with FBA Mtb inh; purified M. tuberculosis FBA, fluorescence read-out; inhibition, % at 1 µM; 78% of 5,600 active;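 further: 0% = vehicle wells and 100% = reference inhibitor wells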
# GDH-TPI counter-2: inhibits GDH-TPI coupling enzymes, flagging Mtb FBA hits. GDH-TPI coupled enzyme counterscreen, fluorescence. AID 652141. 81% of 5,600 active. inhibition, % at 1 µM. shares compounds with FBA Mtb inh; in the data active means inhibition above about 10%
# GDH-TPI DR: GDH-TPI dose response counter-screen for Mtb FBA; shares compounds with FBA Mtb inh; GDH-TPI coupled enzyme assay, fluorescence, artifact counterscreen; IC50, µM; 79% of 170 active; call rule not given here
# Numbers without * were called inactive; i = inactive; x = no result shown; + = active, no number. Unless noted, no stated cut-off is given here; in the data, active means inhibition above about 27%; inactive means the rest.
SMILES,FBA Mtb inh,Rv3671c protease,Mtb UGM inh,RecA intein inh,BH1578 lux ind,GDH-TPI counter-1,Mtb FBA confirm,GDH-TPI counter-2,others
CCN(CC)S(=O)(=O)c1cccc(C(=O)OCC(=O)NCc2ccccc2OC)c1,0,1,5,3,i,-8,x,x,
O=C(N/N=C/c1c[nH]c2ccc(Br)cc12)c1ccn(Cc2ccc(Cl)cc2Cl)n1,3,-21,0,15,i,15,x,x,
COc1ccc(CC(=O)Oc2ccc(C)cc2Br)cc1OC,-1,25,-2,9,i,2,x,x,
COCOc1cccc(CN2CCC(C)(Oc3cccc(OC)c3)C2)c1 (stereo unspecified),-1,x,x,x,i,9,x,x,
N=c1c(C(=O)NC2CCCCC2)cc2c(=O)n3ccccc3nc2n1Cc1ccco1,36*,-4,2,-47,-2,5,12,-1,GDH-TPI DR=>10
C=CCn1c(-c2cc3cccc(OC)c3o2)n[nH]c1=S,44*,8,0,0,-1,10,102*,72*,
C[C@H]1CN([C@@H](C)CO)C(=O)c2cc(/C=C/c3ccccc3)cnc2O[C@H]1CN(C)C(=O)c1cccc(F)c1,64*,x,x,x,-1,3,66*,58*,
COc1ccc(C(=O)NNC(=O)C23CC4CC(CC(C4)C2)C3)cc1OC,-1,0,-2,x,i,6,x,x,
CCN(C(=O)C1CC1)C1CCS(=O)(=O)C1 (stereo unspecified),35*,2,1,1,-2,-6,121*,106*,
O=C(COc1ccccc1)Nc1ccc(-c2nnc(-c3ccco3)o2)cc1,36*,4,-1,6,11,3,4,5,
COc1cc(/C=N/NC(=O)c2ccncc2)ccc1OC(=O)c1ccco1,-3,7,4,25,0,13,x,x,
Cc1cnc(NC(=O)c2cc3c(C)nn(Cc4ccccc4Cl)c3s2)s1,0,-23,-5,0,-3,14,x,x,
Nc1nnc(/C=C/c2ccccc2Cl)s1,28*,1,2,-1,0,6,15,0,GDH-TPI DR=3.9*
Cc1ccc(S(=O)(=O)c2c(N)n(/N=C/c3ccco3)c3nc4ccccc4nc23)cc1,16,-17,-2,x,12,23,x,x,
CC(=O)Oc1ccccc1Cn1c(C)c(C(=O)NCc2cccc(Cl)c2)sc1=O,4,x,x,x,i,-8,x,x,
Cc1c(C)c2ccc(OCC(=O)N(C)C)c(C)c2oc1=O,79*,-5,3,-4,0,12,148*,125*,
Cc1ccc2nc(N3CCN(C(=O)CCCC(=O)O)CC3)nc(-c3ccccc3)c2c1,32*,-10,7,-278,-1,10,73*,38*,
CC1(C(=O)NS(=O)(=O)C2CC2)CCCN(C(=O)c2ccccc2OC(F)(F)F)C1 (stereo unspecified),4,x,x,x,0,-2,x,x,
Cc1cccc(Nc2nc(C)nc3c2oc2ccccc23)c1,4,-10,0,3,i,4,x,x,
CCC1CCCCN1C(=S)NC(=O)c1cccc([N+](=O)[O-])c1 (stereo unspecified),-1,9,0,2,0,1,x,x,
CCCNC(=O)c1cc2ccccc2c(=O)o1,7,-7,0,0,i,10,x,x,
COC(=O)C1=CN(Cc2cccs2)C=C(C(=O)OC)C1c1cccc(O)c1,85*,2,0,-203,-1,2,94*,82*,
CCCCN(C)Cc1c(O)ccc2c(-c3ccccc3)cc(=O)oc12,6,-1,-3,-36,1,2,x,x,
Cc1cc(C)c2nc(-c3ccccn3)cc(C(=O)Nc3ccc(S(=O)(=O)Nc4onc(C)c4C)cc3)c2c1,-3,-1,1,6,0,16,x,x,
Cc1ccccc1CC1(CO)CCCN(C(=O)CCCN2CCCCC2=O)C1 (stereo unspecified),29*,0,4,2,0,3,24,23*,
SMILES,FBA Mtb inh,Rv3671c protease,Mtb UGM inh,RecA intein inh,BH1578 lux ind,GDH-TPI counter-1,Mtb FBA confirm,GDH-TPI counter-2,others
CCCCn1c(=NC(=O)c2ccc3c(c2)OCO3)c(C#N)cc2c(=O)n3cccc(C)c3nc21,77*,7,0,x,i,-2,+,+,
COc1ccc(CCNc2oc(-c3ccc(C)cc3)nc2C#N)cc1OC,51*,4,-3,1,0,8,70*,62*,
Cc1ccc(S(=O)(=O)N2CCOCC2)cc1NC(=O)Cn1c(=O)ccn(Cc2ccccc2)c1=O,-1,x,x,x,-3,0,x,x,
O=[N+]([O-])c1ccc(NC(=S)N2CCc3ccccc32)cc1,-3,x,-3,6,0,11,x,x,
COc1cc(C2C3=C(CC(C)(C)CC3=O)Nc3ccccc3N2C(C)=O)cc(OC)c1OC (stereo unspecified),0,-1,0,0,0,18,x,x,
COc1ccc(F)cc1-c1cc(C(=O)NCc2cccc(Cl)c2)[nH]n1,-1,x,x,x,-2,-4,x,x,
CCOC(=O)c1[nH]c2ccc(OCC)cc2c1NC(=O)CN1CCC2(CC1)OCCO2,69*,-3,1,0,-1,16,+,+,
Cc1cccn2c(=O)c3cc(C(=O)N4c5ccccc5CC4C)n(C)c3nc12 (stereo unspecified),0,0,0,-5,0,8,x,x,
Cc1nc(Nc2ccncc2)c2oc3ccccc3c2n1,35*,-4,3,0,-1,33*,161*,136*,
N#Cc1ccc(-c2cccs2)nc1SCc1cccnc1,34*,-2,1,2,-1,-2,12,-5,
CCc1nccc2c1[nH]c1ccccc12,81*,-2,6,-6,0,8,+,161*,
COC(=O)c1sccc1NC(=S)Nc1ccc(F)cc1F,70*,-2,1,0,0,6,79*,51*,
COc1cccc(/C(C)=N/Nc2ccc(S(=O)(=O)N3CCCCC3)cn2)c1,-2,-10,1,x,0,23,x,x,
CC(=O)COc1cc(C)cc2oc(=O)c(C)c(C)c12,38*,2,-2,-1,-1,15,+,+,
O=C(Nc1cccc(C(=O)O)c1)/C(=C/c1cccc([N+](=O)[O-])c1)NC(=O)c1cccc(Br)c1,6,0,-4,1,0,-4,x,x,
Cn1c(SCc2cccc(C#N)c2)nc2ccccc2c1=O,29*,1,0,-1,1,5,8,7,
